“And” between values parts separate entries of the source, which are not always exact repeats. Identical values can stand only once. Records with an inconclusive call do not appear. The source made the active and inactive calls. Calls follow the shape of the dose curve; as a rule, active = well fitted inhibition curve with a large enough effect in the repeat runs; inconclusive = weak or mixed curves; inactive = flat fitted curve, though single readings scatter.
% is scaled to controls: 0 for no effect and ±100 for the full control effect; potency is read from the fitted curve at half-maximal effect.

The target in this experiment is Cytochrome P450 2D6 (Homo sapiens) (UniProt P10635). Nature of the experiment: Cytochrome P450 family 2 subfamily D member 6 (CYP2D6) small molecule antagonists: luciferase biochemical (cell-free) qHTS assay (AID 1645840). Also: nearly all actives have a fitted effect of over 55% in size. The following applies: P450-Glo CYP2D6 enzyme, luciferin luminescence, 1 h; series mostly up to 57.4 µM; activity change, negative = inhibition: at the top concentration. The essentials: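 P450-Glo luminescent screen: recombinant CYP2D6 enzyme–proluciferin substrate mix preincubated with compound 10 min at room temperature, then NADPH regeneration added for 1 h at room temperature. Detection reagent added for 20 min; luciferin light read as relative luminescence units.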
Sequence of Cytochrome P450 2D6 (Homo sapiens) (P10635 whole entry, looked up): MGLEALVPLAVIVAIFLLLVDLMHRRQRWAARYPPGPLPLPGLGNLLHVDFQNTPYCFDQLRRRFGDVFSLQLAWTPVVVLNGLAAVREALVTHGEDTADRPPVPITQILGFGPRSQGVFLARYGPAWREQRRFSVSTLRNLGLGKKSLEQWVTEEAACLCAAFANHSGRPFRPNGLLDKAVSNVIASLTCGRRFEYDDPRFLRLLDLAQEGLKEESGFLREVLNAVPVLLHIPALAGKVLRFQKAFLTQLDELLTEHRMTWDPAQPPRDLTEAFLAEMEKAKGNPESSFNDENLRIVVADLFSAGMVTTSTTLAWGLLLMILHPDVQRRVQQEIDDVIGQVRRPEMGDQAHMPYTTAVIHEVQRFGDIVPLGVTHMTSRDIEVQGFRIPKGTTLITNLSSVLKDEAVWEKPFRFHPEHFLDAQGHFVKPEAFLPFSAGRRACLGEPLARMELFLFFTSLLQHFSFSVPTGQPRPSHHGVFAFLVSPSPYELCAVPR
`CCCCNC(=O)NS(=O)(=O)c1ccc(N)cc1`: the “activity change, negative = inhibition” value was 13.9% (inactive).

On to `CCN(CC)CCOC(=O)C1(c2ccccc2)CCCC1`, for which the Potency was 2.19 µM (active).

In the case of `O=C(O)c1ccc(S(=O)(=O)N(Cl)Cl)cc1`, the “activity change, negative = inhibition” value is -2.06% (inactive).

As for `CC(=O)Nc1ccc(OC(=O)c2ccccc2OC(C)=O)cc1`, the Potency is 15.5 µM (active).

`C[N+]12CCC(CC1)C(OC(=O)C(O)(c1ccccc1)c1ccccc1)C2` (stereo unspecified): the Potency was 15.5 µM (active).

With `COc1cc(NS(=O)(=O)c2ccc(N)cc2)ncn1`, the “activity change, negative = inhibition” value is 7.29% (inactive).

Consider `C[C@@H](O)[C@H]1C(=O)N2C(C(=O)O)=C([C@H]3CCCO3)S[C@H]12`, for which the “activity change, negative = inhibition” value was 2.94% (inactive).

As for `CCCCCCCCOc1ccc(C(=O)c2ccccc2)c(O)c1`, the “activity change, negative = inhibition” value was 9.14% (inactive).

As for `CCCc1ncc(C[n+]2ccccc2C)c(N)n1`, the “activity change, negative = inhibition” value is 10.7% (inactive).

Take `CC(=O)N[C@@H](CCC(=O)O)C(=O)O`: the “activity change, negative = inhibition” value is 4.92% (inactive).

As to `CCN1CCN(C(=O)N[C@@H](C(=O)N[C@@H]2C(=O)N3C(C(=O)O)=C(CSc4nnnn4C)CS[C@H]23)c2ccc(O)cc2)C(=O)C1=O`, the “activity change, negative = inhibition” value is -21.8% (inactive).

As to `N#CCC(=O)NN`, the “activity change, negative = inhibition” value is 0.973% (inactive).

Take `CC(C)Nc1cccnc1N1CCN(C(=O)c2cc3cc(NS(C)(=O)=O)ccc3[nH]2)CC1`: the Potency was 6.92 µM (active).

Take `Cc1ccc(S(=O)(=O)NC(=O)NC2CCCC2)cc1`: the “activity change, negative = inhibition” value was 2.63% (inactive).

As for `Nc1ccc(C(=O)NCC(=O)O)cc1`, the “activity change, negative = inhibition” value was -10.6% (inactive).

Take `O=[N+]([O-])c1ccc(/C=N\O)o1`: the Potency is 13.8 µM (active).

Regarding `CCCN(CCC)S(=O)(=O)c1ccc(C(=O)O)cc1`, the “activity change, negative = inhibition” value is -3.02% (inactive).

Consider `O=C(O)P(=O)(O)O`, for which the “activity change, negative = inhibition” value is -7.96% (inactive).

For the compound `CC1CCc2c(N3CCC(O)CC3)c(F)cc3c(=O)c(C(=O)O)cn1c23` (stereo unspecified), the “activity change, negative = inhibition” value is 2.13% (inactive).

For `C/C=C/c1ccc(O)c(OC)c1`, the “activity change, negative = inhibition” value is 9.88% (inactive).

Regarding `Cc1cccc(C)c1NC(=O)c1ccccc1C(=O)O`, the “activity change, negative = inhibition” value was 0.165% (inactive).

In the case of `CCOc1ccccc1OCCN[C@H](C)Cc1ccc(OC)c(S(N)(=O)=O)c1`, the Potency was 15.5 µM (active).

In the case of `CCN(CC)CCOC(=O)C(Cc1cccc2ccccc12)CC1CCCO1` (stereo unspecified), the Potency was 3.09 µM (active) and 3.38 µM (active).

As for `CN1CCN(C2=Nc3ccccc3Sc3ccc(Cl)cc32)CC1`, the Potency was 15.5 µM (active).

In the case of `O=C(CCN1CCN2CCCC2C1)N1c2ccccc2Sc2ccc(Cl)cc21` (stereo unspecified), the Potency was 6.74 µM (active).

Turning to `NC1CCN(c2nc3c(cc2F)c(=O)c(C(=O)O)cn3-c2ccc(F)cc2F)C1` (stereo unspecified), the “activity change, negative = inhibition” value was 3.91% (inactive).

Regarding `FC(F)(F)C(F)(F)C(F)(F)C(F)(F)C(F)(F)C(F)(F)C(F)(F)C(F)(F)Br`, the “activity change, negative = inhibition” value is -7.43% (inactive).

For `Cc1cc(C)cc(OCC2CNC(=O)O2)c1` (stereo unspecified), the “activity change, negative = inhibition” value is 3.34% (inactive).

As for `CCOc1ccccc1C(N)=O`, the “activity change, negative = inhibition” value is -4.78% (inactive).

For `O=C(Nc1ncc([N+](=O)[O-])s1)c1cccs1`, the Potency is 13.8 µM (active).

As for `O=C(O)Cc1csc(-c2ccc(Cl)cc2)n1`, the “activity change, negative = inhibition” value is -1.1% (inactive).

As to `CCOC(=O)[C@@](C)(N)Cc1ccc(O)c(O)c1`, the Potency is 7.76 µM (active).

In the case of `O=C(Nc1ccc([N+](=O)[O-])cc1)Nc1ccc([N+](=O)[O-])cc1`, the “activity change, negative = inhibition” value is 6.99% (inactive).

`CC(=O)Nc1ccc(CC(=O)O)cc1`: the “activity change, negative = inhibition” value is 5.93% (inactive).

Regarding `CC(=O)Oc1ccc(C)cc1`, the “activity change, negative = inhibition” value is -12.8% (inactive).

`CCCCNc1ccc(C(=O)OCCOCCOCCOCCOCCOCCOCCOCCOCCOC)cc1`: the “activity change, negative = inhibition” value is -18.9% (inactive).

Source of the values: PubChem BioAssay (NCATS).
